# According to PubChem BioAssay (Tox21):
# The source made the active and inactive calls. Calls follow the shape of the full dose curve.
# Molecular target: Acetylcholinesterase (Homo sapiens) (UniProt P22303)
# Test: Acetylcholinesterase (AChE) small molecule antagonists: enzyme-based qHTS assay with human liver microsomes (AID 1347399); also: nearly all actives have a fitted effect of over 60% in size
# Details: Potency: qHTS inhibition; outcome: qHTS inhibition; series mostly up to 115 µM; activity change, negative = inhibition: at the top concentration
# In short: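 Recombinant human AChE (50 mU/mL in the enzyme mix) and human liver microsomes (0.25 mg/mL final) were preincubated with compound and NADPH (0.25 mg/mL final) for 30 min at 37 C. Acetylthiocholine/DTNB was then added; thiocholine was read colorimetrically after 10 min at room temperature.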
# % is scaled to controls: 0 for no effect and ±100 for the full control effect.
# Acetylcholinesterase (Homo sapiens), sequence (P22303 whole entry, looked up): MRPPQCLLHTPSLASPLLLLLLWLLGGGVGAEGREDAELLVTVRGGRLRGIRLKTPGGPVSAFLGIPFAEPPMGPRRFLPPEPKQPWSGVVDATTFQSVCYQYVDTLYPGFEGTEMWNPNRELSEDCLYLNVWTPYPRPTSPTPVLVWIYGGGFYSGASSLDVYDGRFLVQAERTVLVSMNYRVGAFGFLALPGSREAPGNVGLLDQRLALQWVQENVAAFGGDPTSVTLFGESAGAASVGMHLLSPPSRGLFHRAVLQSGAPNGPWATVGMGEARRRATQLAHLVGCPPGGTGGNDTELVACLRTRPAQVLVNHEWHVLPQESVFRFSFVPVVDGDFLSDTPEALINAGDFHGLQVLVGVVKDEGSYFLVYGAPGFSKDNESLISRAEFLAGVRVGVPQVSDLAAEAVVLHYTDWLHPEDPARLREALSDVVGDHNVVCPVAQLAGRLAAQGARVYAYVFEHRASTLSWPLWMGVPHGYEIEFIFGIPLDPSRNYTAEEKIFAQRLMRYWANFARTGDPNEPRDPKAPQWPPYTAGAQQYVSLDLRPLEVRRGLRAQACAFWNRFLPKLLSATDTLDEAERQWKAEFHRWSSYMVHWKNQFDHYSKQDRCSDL
row,Compound,"activity change, negative = inhibition"
1,OCCCC1CCCCC1,-0.268% (inactive)
2,NCC1CCCC(CN)C1 (stereo not drawn),-1.66% (inactive)
3,COc1cc(C(C)C)ccc1C,-4.86% [at 23.6 µM] (inactive)
4,O=C(O)c1cc(=O)c2ccccc2o1,1.51% [at 53 µM] (inactive)
5,CCC(=O)C(=O)CC,-1.79% (inactive)
6,c1csc(SSc2cccs2)c1,-2.06% (inactive)
7,CC(C)(C)c1cc(C=O)cc(C(C)(C)C)c1O,0.801% [at 53 µM] (inactive)
8,Clc1cc(Cl)c(Cl)nc1Cl,1.71% (inactive)
9,COc1cc(N)ccc1C,1.23% (inactive)
10,Cc1cc(CC(=O)O)c(C)n1-c1ccc(Cl)cc1,2.18% [at 53 µM] (inactive)
11,CCCCCCCCCOC(=O)c1ccccc1C(=O)OCCCCCCCCC,-1.9% (inactive)
12,COc1cc(C=C2CCC/C(=C\c3ccc(O)c(OC)c3)C2=O)ccc1O,22.6% [at 53 µM] (inactive)
13,CN(C)C(=O)Nc1ccc(Oc2ccc(Cl)cc2)cc1,0.291% (inactive)
14,CCCCC(=O)O[C@]1(C(=O)CO)[C@H](C)C[C@H]2[C@@H]3CCC4=CC(=O)C=C[C@]4(C)[C@@]3(F)[C@@H](O)C[C@@]21C,-0.161% [at 53 µM] (inactive)
15,NC(=O)c1ccncc1,-0.853% (inactive)
16,CC(=O)N[C@@H](CCC(=O)O)C(=O)O,1.18% [at 53 µM] (inactive)
17,CO[Si](CCCCl)(OC)OC,3.76% (inactive)
18,OC(C#CCN1CCCC1)(c1ccccc1)c1ccccc1,-1.65% [at 53 µM] (inactive)
19,C=C(C)CCCC,-0.151% (inactive)
20,O=CNc1ccccc1,-0.682% (inactive)
21,O=S(=O)(O)c1cc(I)c(O)c2ncccc12,-2.18% [at 53 µM] (inactive)
22,O=C(Nc1ccc(Oc2ccc(Cl)cc2)c(Cl)c1)c1cc(I)cc(I)c1O,-0.213% [at 53 µM] (inactive)
23,CCN(CC)CC(=O)OCC(=O)[C@@]1(O)CC[C@H]2[C@@H]3CCC4=CC(=O)CC[C@]4(C)[C@H]3[C@@H](O)C[C@@]21C,0.504% [at 53 µM] (inactive)
